B1: unnamed (peptide)
chain: TTAPALPSLPPPPLL

Bounds are passed on as bounds.

One assay has as its target ScSla1-D1-D2. As to the kind of experiment: SPOT peptide array binding signal intensity (averaged, normalized) (arbitrary units (background-subtracted, floor 0; scale differs between SH3 domains)); higher = stronger binding of the SH3 domain to the peptide. In short, it runs like this: (§1)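 Spot intensities were captured after detection with anti-GST antibody, an HRP-linked anti-mouse secondary and luminol, and quantified with Genespotter. The probes were GST-fused SH3 domains from four yeast species, produced in E. coli BL21(DE3), purified on glutathione Sepharose and incubated at 10 μg/ml overnight at 4°C on cellulose-bound synthetic 15-mer peptides with cysteines replaced by serines. Binding signal is the normalized, background-subtracted spot intensity averaged over replicates, and its arbitrary units differ between domains.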
B1: the “SPOT peptide array binding signal intensity” value is not above 0.

The next assay concerns the target ScSla1-D3. The assay is described as above. In short, it runs like this: as §1
For B1, the “SPOT peptide array binding signal intensity” value is 1.5.

The target in the next assay is SpAbp1-D1. Described as above. In short, it runs like this:
as §1
Turning to B1, the “SPOT peptide array binding signal intensity” value was not above 0.

The next assay deals with SpBbc1. The description is as above. In short, it runs like this:
as §1
Regarding B1, the “SPOT peptide array binding signal intensity” value stood at 7.5.

The next assay deals with SpBzz1-D1. The description is as above. In short, it runs like this:
as §1
Turning to B1, the “SPOT peptide array binding signal intensity” value stood at 124.

For a further assay, the target named is SpBzz1-D2. The assay is described as above. In a few lines:
as §1
On to B1, for which the “SPOT peptide array binding signal intensity” value was not above 0.

Another assay concerns the target SpCyk3. Described as above. In a few lines:
as §1
As for B1, the “SPOT peptide array binding signal intensity” value was 1.

The target in another assay is SpHof1. The description is as above. In a few lines: as §1
On to B1, for which the “SPOT peptide array binding signal intensity” value was not above 0.

For a further assay, the target named is SpHof1-2. The assay is described as above. In short, it runs like this:
as §1
As for B1, the “SPOT peptide array binding signal intensity” value turned out to be 39.8.

For the next assay, the target named is SpHof1-3. Described as above. In a few lines:
as §1
As to B1, the “SPOT peptide array binding signal intensity” value is not above 0.

For a further assay, the target named is SpHse1. The description is as above. In short, it runs like this:
as §1
As for B1, the “SPOT peptide array binding signal intensity” value is not above 0.

The next assay addresses SpLsb1. The description is as above. In short, it runs like this: as §1
Consider B1, for which the “SPOT peptide array binding signal intensity” value was not above 0.

In the next assay the target is SpLsb4. Described as above. In a few lines:
as §1
In the case of B1, the “SPOT peptide array binding signal intensity” value is not above 0.

In the next assay the target is SpMyo1. Described as above. In a few lines:
as §1
On to B1, for which the “SPOT peptide array binding signal intensity” value is 1940.

The next assay deals with SpNbp2. Described as above. In a few lines: as §1
Take B1: the “SPOT peptide array binding signal intensity” value is not above 0.

The target of another assay is SpPex13. Described as above. In a few lines: as §1
Consider B1, for which the “SPOT peptide array binding signal intensity” value is 11.

The target of the next assay is SpRvs167. Described as above. In short, it runs like this:
as §1
Turning to B1, the “SPOT peptide array binding signal intensity” value was not above 0.

In the next assay the target is SpSla1-D1-D2. Described as above. In a few lines: as §1
Regarding B1, the “SPOT peptide array binding signal intensity” value was found to be 4.

The next assay concerns the target SpSla1-D3. Described as above. In short, it runs like this:
as §1
Regarding B1, the “SPOT peptide array binding signal intensity” value amounted to 2.

The values are drawn from the supplement of paper PMC4466140.
